Measurements published in PubChem BioAssay.
Values joined by “and” are separate entries in the source; they are usually repeats but may differ in a detail not shown here. Identical values can stand only once. Active and inactive are the calls of the source.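 How the source made its calls, unless noted: active means normalized viability below 100% at a tested concentration; inactive means the rest.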

Experiments:
[1] = compounds altering viability of human ES cells (AID 493140; call rule not given here;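 further: cells exposed to compounds for four days before counting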); settings: human embryonic stem cell survival screen; stronger effect = higher value
[2] = P. berghei load reduction in hepatocytes – cell-based, HepG2, luciferase luminescence, HepG2 viability, primary screen (AID 624349; in the data active means parasite load remaining mostly below about 12%, no sharp cut-off; inactive means mostly above about 10%;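 further: 100% = mean of DMSO negative control wells on the same plate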); settings: P. berghei liver stage in HepG2, luciferase luminescence, concentration not given here; parasite load remaining: stronger effect = lower value; viability: measured here: HepG2 viability without parasites
[3] = stimulators of insulin release from INS-1E, primary screen, cell-based, 5 mM glucose, NPC library (AID 1117329;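 active means compound raises insulin release from rat beta cells at 5 mM glucose, no numeric limit stated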); settings: rat INS-1E insulin secretion, at 10 µM, stronger effect = higher value
[4] = growth inhibition of GSK3B-pretreated HCT116 cells – cell-based, CellTiter-Glo, 0.2 to 20 µM (AID 1117336;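 active means compounds lowering colon cancer cell viability after pretreatment blocking the GSK3B kinase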); settings: HCT116 viability after GSK3B inhibitor, at 20 µM, stronger effect = higher value
[5] = inhibition of endothelial tube formation, primary screen, imaging, VEGF stimulated, CD31 staining, tube area, NPC library (AID 1117340;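 active means compound that reduces growth-factor-driven endothelial tube area in a mixed cell culture, no cutoff stated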); settings: VEGF-stimulated ADSC/ECFC co-culture, at 10 µM, stronger effect = higher value
[6] = GLP1 release stimulators, primary, NCI-H716, NPC library (AID 1117341;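 active means compound raises GLP1 secretion from the human gut endocrine cells, with no numeric limit stated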); settings: NCI-H716 cells, at 10 µM, stronger effect = higher value
[7] = HCT116 colon cancer cell growth inhibition, primary screen, CellTiter-Glo luminescence, NPC library (AID 1117342;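 active means compounds that lower survival of HCT116 colon cancer cells in the luminescence readout, no numeric limit stated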); settings: at 20 µM (top of the series)
[8] = reduced SW480 viability measured with CellTiter-Glo, NPC library, primary (AID 1117343;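 active means compounds that lower viability of the colon cancer cells in the luminescence readout, with no numeric limit stated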); settings: CellTiter-Glo luminescence; at 20 µM (top of the series) unless noted
[9] = NPC library primary testing for decreased DLD-1 cell viability via CellTiter-Glo (AID 1117346;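 active means compounds that lower survival of DLD-1 colon cancer cells in the luminescence readout, no cutoff given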); settings: DLD-1 viability, CellTiter-Glo luminescence; at 20 µM (top of the series)
[10] = modulation of C. elegans fzo-1 (AID 1259413; call rule not given here;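 further: fzo-1 mutant C. elegans worms in liquid wells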); settings: C. elegans fzo-1 modulator screen, mean read-out; stronger effect = higher value
[11] = EMT-state selective cytotoxicity in co-culture – imaging, PC-3E GFP, TEM4-18 mCherry, primary screen (AID 1345086;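 active means compounds killing one labelled cell type while sparing the other, by normalised counts and ratio limits, not self-fluorescent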;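 further: cells exposed to compound for 72 h before imaging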;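 on red/green cell ratio (normalised): normalised mesenchymal count divided by normalised epithelial count so high means epithelial killing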); settings: PC-3E GFP / TEM4-18 mCherry co-culture, imaging cell counts, at 1 µM
[12] = viability loss with induced miR-34 in A549 – imaging, A549 dox-inducible miR-34, nuclei and caspase counts, primary screen (AID 1347080;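 active means compounds whose cell count with miR-34 switched on is under 0.7 times the count with it off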); settings: A549 miR-34 inducible, Hoechst nuclei count, 48 h
[13] = MELAS cybrid and Rieske KO viability enhancers – cell-based, MELAS cybrids, Rieske KO mouse fibroblasts, CellTiter-Glo, primary screen (AID 1508586;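 active means mean z-score across replicates of 1.96 or higher in either the MELAS or the Rieske mutant cell line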;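 further: z relative to plate mean and SD of compound and empty wells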); settings: low glucose
[14] = drug combination growth inhibition, ovarian cancer – cell-based, oncology-focused library, rucaparib conditional, profiling panel (AID 1508598); settings: patient-derived ovarian cancer cells, CellTiter-Glo viability, 144 h, stronger effect = lower value
[15] = biological target: NAD(+) hydrolase SARM1 (Homo sapiens) (UniProt Q6SZW1); test: blocking NAD cleavage by SARM1 SAM-TIR – cell lysate, NAD-Glo luminescence (AID 1508614;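 active means compound whose remaining NAD level is above about 45 nM, limit read from the data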); settings: SAM-TIR HEK293T lysate NADase, at 1 µM, stronger effect = higher value
Sequence of NAD(+) hydrolase SARM1 (Homo sapiens) (Q6SZW1 whole entry, looked up): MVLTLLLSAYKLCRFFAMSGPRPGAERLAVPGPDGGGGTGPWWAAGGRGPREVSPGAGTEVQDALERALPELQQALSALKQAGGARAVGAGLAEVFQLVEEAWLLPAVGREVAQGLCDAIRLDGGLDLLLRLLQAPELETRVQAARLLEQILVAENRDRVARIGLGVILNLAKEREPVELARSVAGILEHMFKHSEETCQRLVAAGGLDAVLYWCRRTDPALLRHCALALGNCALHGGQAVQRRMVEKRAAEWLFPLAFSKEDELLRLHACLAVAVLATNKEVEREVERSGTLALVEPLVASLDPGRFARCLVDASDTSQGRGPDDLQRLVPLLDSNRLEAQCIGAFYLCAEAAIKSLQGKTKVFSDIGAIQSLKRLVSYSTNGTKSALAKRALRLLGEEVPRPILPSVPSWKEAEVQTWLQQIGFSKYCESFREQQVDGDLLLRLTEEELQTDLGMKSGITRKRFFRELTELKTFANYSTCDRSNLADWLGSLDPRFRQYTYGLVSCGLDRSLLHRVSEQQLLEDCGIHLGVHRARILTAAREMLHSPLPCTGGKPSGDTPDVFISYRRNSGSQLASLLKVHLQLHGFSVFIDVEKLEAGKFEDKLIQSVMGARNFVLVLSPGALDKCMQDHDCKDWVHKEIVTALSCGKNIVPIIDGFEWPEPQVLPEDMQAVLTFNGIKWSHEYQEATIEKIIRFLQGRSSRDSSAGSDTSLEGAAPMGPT

[16] = galactose survival enhancers in mitochondrial complex I cybrids – cell-based, galactose medium, ATP luminescence, primary screen (AID 1645843;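 active means z-score of at least 1.8 in each of two replicates, scored against plate mean and spread of sample wells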;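 further: positive z means more ATP and so rescue of galactose-driven cybrid death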); settings: complex I mutant cybrid cells, 72 h, stronger effect = higher value
[17] = biological target: 6-phosphogluconate dehydrogenase, decarboxylating (Homo sapiens) (UniProt P52209); test: inhibition of human phosphogluconate dehydrogenase – biochemical, recombinant enzyme, NADPH absorbance, primary screen (AID 1159550;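 active means at least 20% inhibition of 6-phosphogluconate dehydrogenase activity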); settings: recombinant 6PGD, NADPH absorbance 341 nm; at 10 µM; stronger effect = higher value
Sequence of 6-phosphogluconate dehydrogenase, decarboxylating (Homo sapiens) (P52209 whole entry, looked up): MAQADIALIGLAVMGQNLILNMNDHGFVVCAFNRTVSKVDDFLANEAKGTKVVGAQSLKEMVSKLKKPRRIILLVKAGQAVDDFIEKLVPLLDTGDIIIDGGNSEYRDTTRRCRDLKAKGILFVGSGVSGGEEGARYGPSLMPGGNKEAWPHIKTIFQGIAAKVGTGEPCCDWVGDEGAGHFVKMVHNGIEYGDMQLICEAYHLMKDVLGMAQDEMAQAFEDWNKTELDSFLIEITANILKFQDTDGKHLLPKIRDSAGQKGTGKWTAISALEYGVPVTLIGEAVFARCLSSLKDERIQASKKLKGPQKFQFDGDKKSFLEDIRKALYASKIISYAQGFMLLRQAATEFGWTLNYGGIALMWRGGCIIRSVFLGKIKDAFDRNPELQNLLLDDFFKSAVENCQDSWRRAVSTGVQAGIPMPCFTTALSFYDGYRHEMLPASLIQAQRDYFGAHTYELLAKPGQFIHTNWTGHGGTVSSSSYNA

## CC(C)n1c(/C=C/[C@@H](O)C[C@@H](O)CC(=O)O)c(-c2ccc(F)cc2)c2ccccc21
[1]
  survival: 2.5 (inactive)
[2]
  parasite load remaining: 164% (inactive) and 130% (inactive)
  viability: 82.3% and 114%
[3]
  insulin secretion stimulation: 3.6% (inactive)
[4]
  viability decrease: 97.8% (active)
[5]
  tube area decrease: 100% (active)
[6]
  GLP1 secretion stimulation: 1.4% (inactive)
[7]
  inhibition of viability: 88.8% (active)
[8]
  viability decrease (inhibition): 111% (active)
[9]
  viability decrease (inhibition): 50.2% (active)
[10]
  mean signal: 243 (inactive)
[11]; actives lie on both sides, counts scaled to control wells, 1 = unselective
  red/green cell ratio (normalised): 0.7 (inactive)
[11]; measured here: epithelial PC-3E GFP cell survival
  normalised cell number: 0.75
[11]; measured here: mesenchymal TEM4-18 mCherry cell survival
  normalised cell number: 0.53
[12]; stronger effect = lower value, cell number ratio, induced over uninduced
  fold change: 1.1 (inactive) and 1.08 (inactive)
[12]; measured here: relative caspase fold change +Dox/-Dox
  fold change: 0.844 and 2.14
[12]; measured here: total cells with miR-34 induction, stronger effect = lower value
  cell count: 1760 and 2100
[12]; measured here: total cells without miR-34 induction
  cell count: 1610 and 1940
[13]; MELAS cybrid survival, CellTiter-Glo 48 h, stronger effect = higher value
  z-score: -1.26 (inactive)
[13]; Rieske KO mouse fibroblast survival, CellTiter-Glo 72 h
  z-score: -0.983
[14]; at 0.000305 µM, OCI-C5x cells, with rucaparib 10 µM, 100% = cells with rucaparib alone
  viability: 102% (inactive)
[14]; at 0.000305 µM, OCI-C5x cells, without rucaparib
  viability: 102% (inactive)
[14]; at 0.000305 µM, OCI-P5x cells, with rucaparib 20 µM, 100% = cells with rucaparib alone
  viability: 86.5% (active)
[14]; at 0.000305 µM, OCI-P5x cells, without rucaparib
  viability: 89.2% (active)
[14]; at 0.00122 µM, OCI-C5x cells, with rucaparib 10 µM, 100% = cells with rucaparib alone
  viability: 102% (inactive)
[14]; at 0.00122 µM, OCI-C5x cells, without rucaparib
  viability: 109% (inactive)
[14]; at 0.00122 µM, OCI-P5x cells, with rucaparib 20 µM, 100% = cells with rucaparib alone
  viability: 89.7% (active)
[14]; at 0.00122 µM, OCI-P5x cells, without rucaparib
  viability: 88.8% (active)
[14]; at 0.00488 µM, OCI-C5x cells, with rucaparib 10 µM, 100% = cells with rucaparib alone
  viability: 92% (active)
[14]; at 0.00488 µM, OCI-C5x cells, without rucaparib
  viability: 96.6% (active)
[14]; at 0.00488 µM, OCI-P5x cells, with rucaparib 20 µM, 100% = cells with rucaparib alone
  viability: 82.4% (active)
[14]; at 0.00488 µM, OCI-P5x cells, without rucaparib
  viability: 87.2% (active)
[14]; at 0.0195 µM, OCI-C5x cells, with rucaparib 10 µM, 100% = cells with rucaparib alone
  viability: 73.9% (active)
[14]; at 0.0195 µM, OCI-C5x cells, without rucaparib
  viability: 71.3% (active)
[14]; at 0.0195 µM, OCI-P5x cells, with rucaparib 20 µM, 100% = cells with rucaparib alone
  viability: 44.2% (active)
[14]; at 0.0195 µM, OCI-P5x cells, without rucaparib
  viability: 53.6% (active)
[14]; at 0.0781 µM, OCI-C5x cells, with rucaparib 10 µM, 100% = cells with rucaparib alone
  viability: 50.9% (active)
[14]; at 0.0781 µM, OCI-C5x cells, without rucaparib
  viability: 54.7% (active)
[14]; at 0.0781 µM, OCI-P5x cells, with rucaparib 20 µM, 100% = cells with rucaparib alone
  viability: 21.8% (active)
[14]; at 0.0781 µM, OCI-P5x cells, without rucaparib
  viability: 31% (active)
[14]; at 0.313 µM, OCI-C5x cells, with rucaparib 10 µM, 100% = cells with rucaparib alone
  viability: 32.6% (active)
[14]; at 0.313 µM, OCI-C5x cells, without rucaparib
  viability: 33.3% (active)
[14]; at 0.313 µM, OCI-P5x cells, with rucaparib 20 µM, 100% = cells with rucaparib alone
  viability: 8.26% (active)
[14]; at 0.313 µM, OCI-P5x cells, without rucaparib
  viability: 10.2% (active)
[14]; at 1.25 µM, OCI-C5x cells, with rucaparib 10 µM, 100% = cells with rucaparib alone
  viability: 20.2% (active)
[14]; at 1.25 µM, OCI-C5x cells, without rucaparib
  viability: 22.5% (active)
[14]; at 1.25 µM, OCI-P5x cells, with rucaparib 20 µM, 100% = cells with rucaparib alone
  viability: 5.66% (active)
[14]; at 1.25 µM, OCI-P5x cells, without rucaparib
  viability: 4.09% (active)
[14]; at 5 µM, OCI-C5x cells, with rucaparib 10 µM, 100% = cells with rucaparib alone
  viability: 7.97% (active)
[14]; at 5 µM, OCI-C5x cells, without rucaparib
  viability: 7.19% (active)
[14]; at 5 µM, OCI-P5x cells, with rucaparib 20 µM, 100% = cells with rucaparib alone
  viability: 5.66% (active)
[14]; at 5 µM, OCI-P5x cells, without rucaparib
  viability: 4.42% (active)
[15]
  remaining NAD: 10 nM (inactive)
[16]
  z-score: -0.215 (inactive) and -1.78 (inactive)

## C=CC(C)(O)CCC=C(C)C (configuration not stated)
[17]
  inhibition: -3.42% (inactive)

## CC(=O)O[C@H]1CC[C@]2(C)C(C[C@@H](OC(C)=O)[C@]3(C)C4=CC(=O)OC(c5ccoc5)[C@@]4(C)CCC23)C1(C)C (some centres not stated)
[17]
  inhibition: 5.97% (inactive)

## CC1=CC(=O)C2C(C)(C)CCCC2(C)C1(O)CCc1ccoc1 (configuration not stated)
[17]
  inhibition: -22.2% (inactive)
